Assay [1] is described as follows: reducers of endogenous Her2 protein level, primary screen, SKBR3 breast tumor cells, AlphaScreen, ATP viability (AID 461;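 active means Her2 level under about 52% in both replicate screens, with viability over 70% of control, limit read from the data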;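 on Her2 level: lower value means less Her2 protein in the cells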;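 on viability: percent of carrier control wells set as 100% viability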). The conditions noted are these: 18-24 h, measured here: SKBR3 viability, ATP luminescence, at 10 µM.
The target in assay [2] is Receptor tyrosine-protein kinase erbB-2 (Homo sapiens) (UniProt P04626). The assay is described as above. The conditions noted are these: 18-24 h, at 10 µM, stronger effect = lower value.
Assay [3] is described as follows: SK-BR-3 cell growth inhibitors, pilot screen, 24 h, human (AID 572;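 active means viability at or below 10% of carrier control in both of two separate runs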;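 further: compound exposure lasted between 18 and 24 h rather than exactly 24 h; 100% = carrier-treated control wells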). The conditions noted are these: SK-BR-3 viability, CellTiter-Glo luminescence, at 10 µM, stronger effect = lower value. Background: In ATP-based viability assays light output follows the ATP content of the culture.
A short description of assay [4]: HUVEC growth inhibition – cell-based, human, primary screen (AID 575;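 active means viability at or below 30% in both replicate assays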;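 further: 100% = median of untreated cell wells with 0.1% DMSO on each plate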). The following applies: HUVEC proliferation, CellTiter-Glo luminescence, 72 h; at 10 µM; stronger effect = lower value.
Assay [5] in a line: growth inhibitors of H69AR lung tumor, primary screen, human, duplicate replicates (AID 580;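 active means viability at or under a set limit in both replicates, limit being median viability minus 3 SD, cut at about 48% in these data, passing the limit was not always enough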;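 further: 100% = mean luminescence of untreated wells and 0% = no signal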). The conditions noted are these: H69AR lung tumor cells viability, ATP luminescence, 72 h; at 10 µM; stronger effect = lower value.
A short description of assay [6]: reversal of MRP1-mediated doxorubicin resistance, pilot screen, H69AR cells, doxorubicin co-treatment (AID 601;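 active means viability loss from added drug above about 55%, and viability with drug at most 40%, in both replicates, limit read from the data, passing the limit was not always enough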). The following applies: CellTiter-Glo, 72 h, at 10 µM; for differential viability (reversal): stronger effect = higher value.
Assay [7] is described as follows: 384-well plate pilot, post-Golgi transport modulator project, inhibition of yeast transport mutant growth (AID 636; in the data active means inhibition above about 31%). The following applies: absorbance 615 nm, about 18 h, stronger effect = higher value.
Assay [8] in a line: growth suppression of yeast trafficking mutant, preliminary HTS, modulators of trafficking downstream of Golgi apparatus project, 1536-format plate, OD 615 nm (AID 637). The following applies: yeast transport mutant growth, absorbance 615 nm, 18 h; stronger effect = higher value.
Assay [9] can be described thus: OD615 S. cerevisiae growth inhibition, permissive medium, pilot counter-assay, permissive growth control for S. cerevisiae lifespan shortening project (AID 705;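 active means growth inhibition above 25% in both replicates, a cutoff set 3 SD above the mean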). The conditions noted are these: OD615, 24 h, at 10 µM, stronger effect = higher value.
A short description of assay [10]: Restrictive medium S. cerevisiae growth inhibition, OD615, pilot screen of yeast lifespan reduction project, restrictive growth control (AID 706;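 active means growth inhibition above a set limit, 3 SD over mean compound inhibition, in both replicates, cut at about 43% in these data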;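 further: modified DeaD lifespan yeast strain shifted to restrictive glucose medium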). The conditions noted are these: OD615, 48 h, at 10 µM, stronger effect = higher value.
Assay [11] is described as follows: viability gain of MRP-1-high H69AR cells under doxorubicin, pilot screen, MRP-1 activator project, CellTiter-Glo, duplicate (AID 807;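 active means viability increase at or above a cutoff of the median across tested compounds plus 3 SD, cut at about 8.5% in these data, passing the limit was not always enough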;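 further: compound pretreatment 18-22 h then 72 h combined with doxorubicin; 0% = doxorubicin alone and 100% = vehicle without doxorubicin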). The following applies: H69AR viability with doxorubicin, CellTiter-Glo luminescence; at 10 µM; stronger effect = higher value.
Assay [12] in a line: growth suppression of beta-catenin knockout HCT116, pilot screen, human colon tumor cells (AID 823;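 active means cell viability at or below a set limit in both duplicate runs, the limit being the all-compound median minus 4 SD, cut at about 23% in these data, passing the limit was not always enough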;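 further: 0% = wells killed by 20 µM Hyamine and 100% = untreated DMSO cell wells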). The conditions noted are these: CellTiter-Glo, 60 h, at 10 µM, stronger effect = lower value.
Assay [13] can be described thus: growth suppression of PTEN-deleted HCT116, pilot screen, cell-based, HCT116 clonal line, CellTiter-Glo (AID 824;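 active means viability at or below 27.92% in each of two runs, the all-compound median minus 4 SD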;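 further: 0% = 20 µM Hyamine control and 100% = vehicle cell control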). The conditions noted are these: 60 h, at 10 µM, stronger effect = lower value.
Assay [14] is described as follows: inhibitors of the yeast RAM network, pilot screen, dse1pr::URA3 reporter, 5-FOA selection (AID 869;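 active means inhibition over a set limit, the all-compound mean plus 3 SD, in both replicate runs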;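 further: 0% = DMSO wells with no growth and 100% = 10 µM 1-NA-PP1 with full growth; RAM network block rescues cells from 5-FOA so hits raise OD615 growth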). The following applies: S. cerevisiae dse1pr::URA3 5-FOA growth, OD615, 2 d; at 10 µM; stronger effect = higher value; strain carries analog-sensitive mutant Cbk1 kinase.
Assay [15] can be described thus: RAM signaling pathway blockade in yeast – S. cerevisiae, Pdr1DBD-CYC8 efflux-inhibited sensitized strain, primary screen (AID 1298;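 active means RAM network inhibition above 8.4% in each of two replicates, 3 SD over the compound average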;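 further: 0% = DMSO untreated cells without growth and 100% = 10 µM 1-NA-PP1 full growth; higher means more yeast growth rescued from 5-FOA killing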). The conditions noted are these: S. cerevisiae cbk1-as DSE1-URA3 strain, 5-FOA growth OD615, 2 d; at 50 µM; stronger effect = higher value.
[16] abbreviates: H69AR cells + 2 uM doxorubicin, measured here: viability with 2 uM doxorubicin, stronger effect = lower value.
The mark [17] stands for this setting: H69AR cells, compound alone cytotoxicity.

Each structure is given as a SMILES string. Records with an inconclusive call do not appear. Calls of active or inactive are those of the source. Unless noted, no stated cut-off is given here; in the data, active means inhibition above about 30%; inactive means the rest.

Consider 5 compounds from PubChem BioAssay.

Chain of Receptor tyrosine-protein kinase erbB-2 (Homo sapiens) (P04626 whole entry, looked up): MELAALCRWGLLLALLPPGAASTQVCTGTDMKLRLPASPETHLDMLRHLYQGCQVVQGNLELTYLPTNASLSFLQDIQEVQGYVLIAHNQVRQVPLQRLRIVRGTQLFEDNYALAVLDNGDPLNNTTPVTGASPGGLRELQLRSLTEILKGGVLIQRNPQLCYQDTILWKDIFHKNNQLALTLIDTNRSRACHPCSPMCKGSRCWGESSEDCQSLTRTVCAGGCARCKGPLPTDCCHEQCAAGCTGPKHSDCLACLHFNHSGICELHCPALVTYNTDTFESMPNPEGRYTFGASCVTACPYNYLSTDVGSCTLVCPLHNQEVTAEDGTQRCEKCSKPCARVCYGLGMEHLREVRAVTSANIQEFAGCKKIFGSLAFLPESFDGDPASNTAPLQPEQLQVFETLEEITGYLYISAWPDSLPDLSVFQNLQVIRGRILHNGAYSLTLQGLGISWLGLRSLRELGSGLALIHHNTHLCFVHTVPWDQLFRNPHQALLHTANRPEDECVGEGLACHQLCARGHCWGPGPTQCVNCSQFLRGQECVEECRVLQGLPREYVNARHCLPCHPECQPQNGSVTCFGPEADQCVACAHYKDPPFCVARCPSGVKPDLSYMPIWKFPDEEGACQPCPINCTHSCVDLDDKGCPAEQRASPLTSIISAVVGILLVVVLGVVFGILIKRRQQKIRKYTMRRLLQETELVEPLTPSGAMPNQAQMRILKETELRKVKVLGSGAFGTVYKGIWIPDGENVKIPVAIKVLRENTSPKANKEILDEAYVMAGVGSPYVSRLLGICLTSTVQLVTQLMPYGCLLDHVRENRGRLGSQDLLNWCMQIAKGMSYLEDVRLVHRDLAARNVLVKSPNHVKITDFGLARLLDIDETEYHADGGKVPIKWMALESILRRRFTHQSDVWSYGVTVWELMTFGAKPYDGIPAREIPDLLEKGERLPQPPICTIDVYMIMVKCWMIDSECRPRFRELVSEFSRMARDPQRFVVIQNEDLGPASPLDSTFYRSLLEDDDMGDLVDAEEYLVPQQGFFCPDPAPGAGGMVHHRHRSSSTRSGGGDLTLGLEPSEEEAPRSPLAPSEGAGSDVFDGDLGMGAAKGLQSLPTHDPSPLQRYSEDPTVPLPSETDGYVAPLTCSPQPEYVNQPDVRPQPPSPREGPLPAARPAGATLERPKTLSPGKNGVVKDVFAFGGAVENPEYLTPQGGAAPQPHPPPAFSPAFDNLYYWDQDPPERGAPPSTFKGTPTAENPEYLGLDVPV

As usually defined, the viability is a read-out of living cells in per cent, often relative to untreated cells. In general, inhibition refers to the change of the read-out against control, counted positive when it falls. In the case of `CCOC(=O)C1=C(C)NC(=O)NC1c1ccc(Br)s1` (stereo not given), the viability in assay [1] was 119%; in assay [3], 119% (inactive); in [4] it was 103% (inactive); in [5], 108% (inactive); in [6] (setting [16]), 83.5%; in [6] (setting [17]) it was 108%. The viability is 92.8% (inactive) in assay [12] and 89.7% (inactive) in [13]. The Her2 level in assay [2] was 102% (inactive). For the same compound, the differential viability (reversal) in [6] (H69AR cells + 2 uM doxorubicin) is 24.9% (inactive). Besides, the inhibition in assay [7] is -6.53% (inactive); in assay [8] it was 4.03% (inactive); in assay [14] it was 0.86% (inactive). For the same compound, the growth inhibition is -10.5% (inactive) in assay [9] and -15.3% (inactive) in assay [10]. Moreover, the viability increase in assay [11] was -0.63% (inactive). Besides, the RAM network inhibition in [15] was 3.71% (inactive).

Turning to `CCOC(=O)N1CCN(C(=O)c2ccc(CS(=O)(=O)c3ccc(OC)cc3)o2)CC1`, the viability in assay [1] was 88%; in assay [3], 88% (inactive); in [4], 104% (inactive); in assay [5], 89.2% (inactive); in assay [6] (setting [16]), 99.2%; in assay [6] (setting [17]) it was 89.2%. Further, the viability is 104% (inactive) in assay [12] and 97.4% (inactive) in assay [13]. The Her2 level in assay [2] was 88% (inactive). The differential viability (reversal) in [6] (H69AR cells + 2 uM doxorubicin) was -9.97% (inactive). The inhibition in assay [7] is -4.67% (inactive); in assay [8], 0% (inactive); in [14], -0.045% (inactive). The growth inhibition in [9] is -12.3% (inactive); in assay [10] it was -27.2% (inactive). The viability increase in assay [11] is -1.05% (inactive). The RAM network inhibition in assay [15] was 4.85% (inactive).

`O=C(NCc1ccc2c(c1)OCO2)C1CCC(CNc2c(N3CCCCC3)c(=O)c2=O)CC1` (stereo not given): the viability in [1] was 92.5%; in assay [3], 92.5% (inactive); in assay [4], 94% (inactive); in assay [5] it was 98.9% (inactive); in assay [6] (setting [16]) it was 91.9%; in assay [6] (setting [17]) it was 98.9%. Further, the values for the viability in [12] and in [13] were 94.6% (inactive) and 88.9% (inactive), respectively. Moreover, the Her2 level in assay [2] is 106% (inactive). Besides, the differential viability (reversal) in [6] (H69AR cells + 2 uM doxorubicin) was 7% (inactive). The values for the inhibition in assay [7], in assay [8] and in assay [14] were 0.64% (inactive), -2.17% (inactive) and 1% (inactive), respectively. The growth inhibition in assay [9] was -2.47% (inactive); in assay [10], 4.78% (inactive). Further, the viability increase in assay [11] is -2.93% (inactive). For the same compound, the RAM network inhibition in assay [15] was -0.46% (inactive).

As to `CCOC(=O)c1sc2nc(NC(=O)C(C)(C)C)sc2c1C`, the viability in [1] was 104%; in assay [3], 104% (inactive); in assay [4], 62.8% (inactive); in assay [5], 79.3% (inactive); in assay [6] (setting [16]), 67.5%; in [6] (setting [17]), 79.3%. Further, the viability in [12] is 74.5% (inactive); in [13], 74% (inactive). Further, the Her2 level in [2] was 75.5% (inactive). Further, in assay [6] (H69AR cells + 2 uM doxorubicin), the differential viability (reversal) is 11.9% (inactive). For the same compound, the inhibition in [7] is -3.73% (inactive); in assay [8], -4.59% (inactive); in assay [14] it was -0.52% (inactive). The growth inhibition in assay [9] is -1.74% (inactive); in [10], 5.62% (inactive). Further, the viability increase in assay [11] was -4.43% (inactive). In addition, the RAM network inhibition in assay [15] is 3.13% (inactive).

For `COc1ccc(C(=O)Oc2c(CN3CCOCC3)cc(Cl)c3cccnc23)cc1OC`, the viability is 93% in [1]; 93% (inactive) in [3]; 71.8% (inactive) in assay [4]; 1.58% (active) in [5]; 1.75% in assay [6] (setting [16]); 1.58% in assay [6] (setting [17]). The viability in [12] is 9.93% (active); in assay [13] it was 5.98% (active). In addition, in assay [2], the Her2 level is 95.5% (inactive). Besides, in assay [6] (H69AR cells + 2 uM doxorubicin), the differential viability (reversal) is -0.17% (inactive). For the same compound, the inhibition in assay [7] is -5.87% (inactive); in [8], -6.23% (inactive); in assay [14], 1.39% (inactive). Moreover, the growth inhibition was -12.6% (inactive) in assay [9] and -19.1% (inactive) in assay [10]. Besides, in assay [11], the viability increase was -8.29% (inactive). Further, in assay [15], the RAM network inhibition was 0.26% (inactive).
